From PubChem BioAssay (Tox21)
Inconclusive results are not listed. Values without a mark were called inactive. Active and inactive are the calls of the source. The call rests on the fitted dose curve; in most records, active means well fitted inhibition curve with a large enough effect in the signal ratio in the repeat runs (not every such curve was filed as active); inconclusive means weak or mixed curves, or effect the other way; inactive means no such curve, though single readings can be large or run the other way; the % refers to the signal ratio.

Target: Peroxisome proliferator-activated receptor delta (Homo sapiens) (UniProt Q03181)
Sequence (Q03181 whole entry, looked up): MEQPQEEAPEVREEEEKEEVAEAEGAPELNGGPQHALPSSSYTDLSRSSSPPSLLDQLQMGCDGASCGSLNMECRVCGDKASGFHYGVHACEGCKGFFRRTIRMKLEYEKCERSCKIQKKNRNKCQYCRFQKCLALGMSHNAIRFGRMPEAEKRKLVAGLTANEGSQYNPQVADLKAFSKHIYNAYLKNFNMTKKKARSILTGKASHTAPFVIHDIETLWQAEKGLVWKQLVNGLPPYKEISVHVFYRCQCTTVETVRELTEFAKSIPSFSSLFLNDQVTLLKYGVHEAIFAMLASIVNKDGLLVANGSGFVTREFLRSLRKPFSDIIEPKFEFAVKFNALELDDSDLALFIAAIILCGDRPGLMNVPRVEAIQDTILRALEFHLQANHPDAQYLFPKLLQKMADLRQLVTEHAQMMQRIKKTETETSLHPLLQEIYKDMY
Assay: qHTS assay to identify small molecule antagonists of the peroxisome proliferator-activated receptor delta (PPARd) signaling pathway (AID 743215);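 further: cells stimulated with agonist L165041 at 300 nM final during compound exposure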
Conditions: HEK293H PPARd-UAS-bla, beta-lactamase FRET ratio, antagonist, 17 h; series mostly up to 62 µM; ratio activity, negative = inhibition: at the top concentration
Description: U.S. Tox21 Program National Center for Advancing Translational Sciences [NCATS] NIH Chemical Genomics Center [NCGC] U.S. Environmental Protection Agency [EPA] National Institutes of Environmental Health Sciences [NIEHS] National Toxicology Program [NTP] U.S. Food and Drug Administration [FDA] Tox21 Assay Overview: The peroxisome proliferator-activated receptors (PPARs) are lipid-activated transcription factors of the nuclear receptor superfamily with three distinct subtypes namely PPAR alpha, PPAR delta (PPARd) and PPAR gamma. All these subtypes heterodimerizes with Retinoid X receptor (RXR) and have different physiological functions. […] To identify the compounds that inhibit PPAR-delta signaling, GeneBLAzer PPAR delta UAS-bla HEK293H cell line (Invitrogen, Carlsbad, CA, USA) containing a beta-lactamase reporter gene under the control of an Upstream Activator Sequence (UAS) was used to screen the Tox21 compound library.
Tox21 Assay Protocol Summary: PPARd-bla cells were dispensed at 3000 cells/5uL/well in 1536-well black wall/clear bottom plates using a Multidrop Combi (Thermo Fisher Scientific, Waltham, MA) dispenser. After the assay plates were incubated at 37 C and 5% CO2 for 5 h, 23 nL of compounds dissolved in DMSO, positive controls or DMSO only was transferred to the assay plate by a Pintool station (Kalypsys, San Diego, CA), followed by addition of 1ul L165041 (300 nM, final concentration in the wells). The assay plates were incubated at 37 C for 17 h, and then 1 uL of LiveBLAzerTM B/G FRET substrate was added using a Bioraptr Flying Reagent Dispenser (FRD) workstation (Beckman Coulter, Indianapolis, IN, USA). The assay plates were incubated at room temperature for 2 h and fluorescence intensity was measured by an Envision plate reader (PerkinElmer, Shelton, CT).
On the % scale 0 is the no-effect control and ±100 the full control effect; potency means the concentration at half of the fitted maximal effect.

| Structure (SMILES) | ratio activity, negative = inhibition | Potency |
| --- | --- | --- |
| Nc1ncnc2c1ncn2[C@H]1CC[C@@H](CO)O1 | 2.68% [at 80.4 µM] |  |
| CCCCCCCCN | -7.71% |  |
| C=C1c2cccc(O)c2C(O)=C2C(=O)[C@]3(O)C(O)=C(C(N)=O)C(=O)[C@@H](N(C)C)[C@@H]3[C@@H](O)[C@H]12 | -3.88% |  |
| CC1(CN2CCC(n3c(=O)[nH]c4ccccc43)CC2)OCc2ccccc2-n2cccc21 (stereo not given) | -25.5% |  |
| Oc1cccc(O)c1O | -7.81% |  |
| O=C1Cc2cc(Cl)ccc2N1 | -1.56% |  |
| CCCCCC#CC(=O)OC | -19.2% |  |
| CN1CCCN=C1COC(=O)C(O)(c1ccccc1)C1CCCCC1 (stereo not given) | -15.5% |  |
| Oc1ccc(Cl)c2cccnc12 |  | 1.06 µM (active) |
| CC(CN(C)C)C(C)(O)Cc1ccc(Cl)cc1 (stereo not given) | -12.6% |  |
| CC(=O)OCC[N+](C)(C)C | -0.874% |  |
| C=COCC(C)C | -23.7% [at 80.4 µM] |  |
| CC1CC(C)C(=O)C1=O (stereo not given) | 7.37% |  |
| CCCCCCCC/C=C\CCCCCCCCO | -4.38% |  |
| CCC1(CO)COCOC1 | -27.7% |  |
| Cc1cc(O)ccc1O | -6.75% [at 80.4 µM] |  |
| C=CC(C)(CCC=C(C)C)OC(=O)CC(C)C (stereo not given) | 1.8% |  |
| NCCNCCO | 1.47% [at 80.4 µM] |  |
| FC(F)(F)c1ccccc1Cl | 1.36% [at 80.4 µM] |  |
| CN(C)CCN1C(=O)c2ccccc2N(C)c2ccccc21 | -3.35% |  |

| Structure (SMILES) | ratio activity, negative = inhibition | Potency |
| --- | --- | --- |
| c1csc(SSc2cccs2)c1 | -14.1% |  |
| CC[N+](CC)(CCNC(=O)C(=O)NCC[N+](CC)(CC)Cc1ccccc1Cl)Cc1ccccc1Cl | 0.699% |  |
| O=C1c2ccccc2C(=O)c2c(O)c(O)cc(O)c21 | 2.53% |  |
| c1ccc2sc(SN(C3CCCCC3)C3CCCCC3)nc2c1 | 3.73% [at 80.4 µM] |  |
| N#CCCN(CCO)CCO | 2.36% |  |
| O[C@@H]1CO[C@H]2[C@@H]1OC[C@@H]2O | 8.38% |  |
| Clc1cc(Cl)nc(Cl)n1 | -10.6% [at 80.4 µM] |  |
| O=C=Nc1ccc(Cl)c(Cl)c1 | 5.31% |  |
| O=C(O)c1ccc(OCCCOc2ccc(C(=O)O)cc2)cc1 | -10% |  |
| CN(C)CCC=C1c2ccccc2C=Cc2ccccc21 | -17.1% |  |
| O=C(O)CCc1nc(-c2ccccc2)c(-c2ccccc2)o1 | 4.63% |  |
| CCOC(=O)OC(C)OC(=O)[C@@H]1N2C(=O)[C@@H](NC(=O)[C@H](N)c3ccccc3)[C@H]2SC1(C)C (stereo not given in full) | 4.36% |  |
| NNC(=O)CP(=O)(c1ccccc1)c1ccccc1 | 1.46% |  |
| CCC(OCCCOC)OC(C)=O (stereo not given) | 1.13% [at 80.4 µM] |  |
| CCOC(C)=O | -2.62% [at 80.4 µM] |  |
| Cc1cc2c(OCC(CNC(C)(C)C)OC(=O)c3ccccc3)cccc2[nH]1 (stereo not given) | 11.6% |  |
| CCCCCCCCOc1ccc(C(=O)O)cc1 | 1.42% |  |
| C(=C\c1ccccc1)/c1ccccc1 | -9.97% [at 80.4 µM] |  |
| Cc1ccc(CO)cc1 | 6.52% [at 80.4 µM] |  |
| CCCCCC[C@@H](O)C/C=C\CCCCCCCC(=O)O | -20.3% |  |
